Shown is part of a subset that was picked to be rich in the strongest signals.
Tests used:
Assay in all cases: glycan array binding signal (z-score within array); higher = stronger binding
Neu5Gc(a2-3)Gal(b1-4)Glc = conditions: glycan notation: IUPAC condensed, linker removed
How it was run: (§1)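 Arrays were curated from the Consortium for Functional Glycomics database, 3228 in total, and kept only where the protein sequence was available. Binding is expressed as a within-array Z-score. This score was averaged across arrays of the same protein sequence at different concentrations or buffers and across linkers, and negative values can be read as non-binding.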

[1] = system: Neu5Gc(a2-8)Neu5Gc(a2-3)Gal(b1-4)GlcNAc; conditions: glycan notation: IUPAC condensed, linker removed; mutation: R125K
How it was run: as §1

[2] = system: Neu5Gc(a2-3)Gal(b1-4)[Fuc(a1-3)]GlcNAc; conditions: glycan notation: IUPAC condensed, linker removed
How it was run: as §1

Neu5Gc(a2-6)GalNAc = conditions: glycan notation: IUPAC condensed, linker removed
How it was run: as §1

[3] = system: Neu5Gc(b2-6)Gal(b1-4)GlcNAc; conditions: glycan notation: IUPAC condensed, linker removed
How it was run: as §1

C3b (Homo sapiens), P01024, sequence (P01024 23-667): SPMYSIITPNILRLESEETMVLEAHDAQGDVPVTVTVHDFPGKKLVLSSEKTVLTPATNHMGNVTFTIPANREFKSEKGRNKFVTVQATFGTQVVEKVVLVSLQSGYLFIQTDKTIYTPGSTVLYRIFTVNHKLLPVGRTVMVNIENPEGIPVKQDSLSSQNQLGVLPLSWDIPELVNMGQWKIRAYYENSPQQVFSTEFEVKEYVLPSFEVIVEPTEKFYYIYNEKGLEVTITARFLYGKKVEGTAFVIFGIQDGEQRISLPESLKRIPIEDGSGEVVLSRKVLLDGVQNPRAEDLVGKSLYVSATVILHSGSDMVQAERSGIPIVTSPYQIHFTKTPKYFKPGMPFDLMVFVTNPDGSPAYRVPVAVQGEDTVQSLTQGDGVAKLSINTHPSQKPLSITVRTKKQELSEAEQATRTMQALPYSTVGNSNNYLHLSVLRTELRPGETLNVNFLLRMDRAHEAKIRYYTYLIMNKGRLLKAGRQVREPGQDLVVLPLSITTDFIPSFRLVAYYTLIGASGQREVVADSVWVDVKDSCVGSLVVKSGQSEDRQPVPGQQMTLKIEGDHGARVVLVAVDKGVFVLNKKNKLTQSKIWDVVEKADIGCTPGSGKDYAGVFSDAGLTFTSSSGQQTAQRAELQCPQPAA
SRLC (Mus musculus), Q8VIF6, sequence (Q8VIF6 other isoform, or with tags, fused parts or gaps): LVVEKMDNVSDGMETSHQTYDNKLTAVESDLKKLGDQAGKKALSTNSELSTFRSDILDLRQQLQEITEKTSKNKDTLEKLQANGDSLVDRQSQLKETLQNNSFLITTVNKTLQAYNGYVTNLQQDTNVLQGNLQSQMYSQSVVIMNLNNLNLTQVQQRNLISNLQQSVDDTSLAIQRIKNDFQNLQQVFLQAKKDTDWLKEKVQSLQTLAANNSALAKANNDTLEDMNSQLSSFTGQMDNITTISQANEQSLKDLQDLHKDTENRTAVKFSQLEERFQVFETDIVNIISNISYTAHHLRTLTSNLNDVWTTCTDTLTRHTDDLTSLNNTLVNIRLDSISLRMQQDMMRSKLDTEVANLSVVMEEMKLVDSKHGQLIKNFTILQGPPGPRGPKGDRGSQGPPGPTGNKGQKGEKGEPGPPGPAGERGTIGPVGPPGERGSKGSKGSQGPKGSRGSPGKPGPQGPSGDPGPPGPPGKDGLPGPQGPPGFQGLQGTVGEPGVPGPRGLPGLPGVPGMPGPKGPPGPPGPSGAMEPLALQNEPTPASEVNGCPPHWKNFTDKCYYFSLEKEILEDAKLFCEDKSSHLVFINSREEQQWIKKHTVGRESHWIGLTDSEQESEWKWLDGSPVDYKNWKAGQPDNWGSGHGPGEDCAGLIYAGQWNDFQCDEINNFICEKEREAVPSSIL
PILRb (Mus musculus), Q2YSF2, sequence (Q2YSF2 entry or part of it): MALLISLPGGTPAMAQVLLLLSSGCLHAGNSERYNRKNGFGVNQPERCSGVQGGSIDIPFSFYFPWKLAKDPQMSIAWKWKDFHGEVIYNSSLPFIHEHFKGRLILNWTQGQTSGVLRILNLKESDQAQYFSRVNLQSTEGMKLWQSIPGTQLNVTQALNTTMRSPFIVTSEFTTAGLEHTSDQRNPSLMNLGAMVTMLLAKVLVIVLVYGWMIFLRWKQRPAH
Aggrecan (Rattus norvegicus), NP_071526, sequence (chain, as listed by the source): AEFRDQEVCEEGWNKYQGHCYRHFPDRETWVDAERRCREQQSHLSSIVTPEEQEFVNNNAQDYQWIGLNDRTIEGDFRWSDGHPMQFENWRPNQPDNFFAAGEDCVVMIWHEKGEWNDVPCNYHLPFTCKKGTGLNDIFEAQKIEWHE
6RG (Lolium perenne), sequence (chain, as listed by the source): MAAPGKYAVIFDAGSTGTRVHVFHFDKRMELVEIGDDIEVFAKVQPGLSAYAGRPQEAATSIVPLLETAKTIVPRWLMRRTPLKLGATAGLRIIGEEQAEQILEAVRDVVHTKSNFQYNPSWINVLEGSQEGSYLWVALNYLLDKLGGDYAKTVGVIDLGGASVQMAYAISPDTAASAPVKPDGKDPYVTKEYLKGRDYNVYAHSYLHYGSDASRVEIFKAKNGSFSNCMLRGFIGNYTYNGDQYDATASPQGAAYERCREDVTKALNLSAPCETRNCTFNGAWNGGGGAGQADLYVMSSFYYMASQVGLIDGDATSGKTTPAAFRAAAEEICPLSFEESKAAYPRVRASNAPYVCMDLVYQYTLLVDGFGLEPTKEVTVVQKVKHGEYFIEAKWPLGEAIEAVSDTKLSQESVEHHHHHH

Siglec-8 (Homo sapiens), Q9NYZ4
glycan array binding signal (z-score) (Neu5Gc(a2-3)Gal(b1-4)Glc): -0.088 | glycan array binding signal (z-score) [1]: -0.526

SRLC (Mus musculus), Q8VIF6
glycan array binding signal (z-score) (Neu5Gc(a2-3)Gal(b1-4)Glc): -0.188

Aggrecan (Rattus norvegicus), NP_071526
glycan array binding signal (z-score) [2]: -0.152

6RG (Lolium perenne)
glycan array binding signal (z-score) (Neu5Gc(a2-6)GalNAc): -0.128

C3b (Homo sapiens), P01024
glycan array binding signal (z-score) (Neu5Gc(a2-6)GalNAc): -0.982

PILRb (Mus musculus), Q2YSF2
glycan array binding signal (z-score) [3]: -0.093

— the supplement of paper PMC8728848
